Screening results deposited in PubChem by National Center for Advancing Translational Sciences (NCATS).
Only some compounds are listed: those with a hit (about 2.4% of all), similar ones and a draw of the others.
D2 ag-1: activates the human D2 dopamine receptor; AID 485358; HEK293 T-REx D2 cells, calcium flux agonist mode; P14416; 0.53% of 340,000 active; activation, % at 2 µM;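 active = activation over 3 SD above normal in the single-dose calcium agonist read, cut at about 30% in these data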
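Calcium-flux readout, 1 cycle/sec over 180 s following compound pin transfer, in inducible HEK293 Trex D2 cells (force-coupled); dopamine controls included. Positive calcium responses during this window marked compounds as potential agonists.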
D2 PAM-1: potentiates the human D2 dopamine receptor allosterically; P14416; DiscoveRx D2 beta-arrestin cells, luminescence, 90 min; 100% = 57 uM dopamine signal; potentiation, % (test concentration not listed); 0.23% of 360,000 active; AID 624464; in the data active = potentiation above about 50%; inconclusive = mostly about 30% to 49%
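PathHunter beta-arrestin assay in DiscoveRx D2 cells. Compounds were added with an EC20 of dopamine (50 nM final) for 90 min at 37 deg C. Luminescence was read 1 h after detection reagent, with 57 uM dopamine as the EC100 control.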
D2 ag-2: activates the human D2 dopamine receptor. DiscoveRx PathHunter D2 beta-arrestin, luminescence, 90 min; 100% = 57 uM dopamine signal. activation, % (concentration not given with the values). 0.084% of 360,000 active. AID 624465; in the data active = activation above about 40%; inconclusive = between about 15% and that limit
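Agonist mode: compounds alone added to overnight-plated D2 PathHunter cells for 90 min at 37 C, with 57 uM final dopamine (EC100) defining full response. Beta-arrestin recruitment detected by chemiluminescent reagent, read after 1 h at ambient temperature.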
D2 PAM-2: positively modulates the human D2 dopamine receptor allosterically | AID 485347 | potentiation, % at 10 µM | 0.34% of 340,000 active | P14416 | HEK293 T-REx D2, calcium flux, EC20 dopamine potentiation;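 active = potentiation over 3 SD above the plate norm, cut at about 30% in these data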
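Tetracycline-induced HEK293 T-REx cells force-coupled to calcium signalling expressed D2; compounds were pin-added after a 10 s baseline, read kinetically 180 s, then an EC20 dopamine challenge followed with a further 180 s calcium read.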
D2 antag: D2 dopamine receptor (human) antagonism | P14416 | HEK293 TREx D2 cells, calcium flux, dopamine EC80 | inhibition, % at 10 µM | 2% of 340,000 active | AID 485344; in the data active = inhibition above about 30%; inactive = below that, where a call was filed
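Antagonism is scored as inhibition of an EC80 dopamine-evoked calcium signal in a force-coupled, tetracycline-inducible HEK293 T-REx D2 line, with compound present 180 s before agonist.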
D3 ag: confirmation of human D3 dopamine receptor agonists, beta-arrestin. shares compounds with D2 ag-1. DiscoveRx D3 beta-arrestin cells, luminescence, 90 min. Potency, µM (series often up to 76.9 µM), actives largely listed as activators. 4% of 2,300 active; note: nearly all actives have a fitted effect of over 70% in size
Target sequence (P35462 whole entry, looked up): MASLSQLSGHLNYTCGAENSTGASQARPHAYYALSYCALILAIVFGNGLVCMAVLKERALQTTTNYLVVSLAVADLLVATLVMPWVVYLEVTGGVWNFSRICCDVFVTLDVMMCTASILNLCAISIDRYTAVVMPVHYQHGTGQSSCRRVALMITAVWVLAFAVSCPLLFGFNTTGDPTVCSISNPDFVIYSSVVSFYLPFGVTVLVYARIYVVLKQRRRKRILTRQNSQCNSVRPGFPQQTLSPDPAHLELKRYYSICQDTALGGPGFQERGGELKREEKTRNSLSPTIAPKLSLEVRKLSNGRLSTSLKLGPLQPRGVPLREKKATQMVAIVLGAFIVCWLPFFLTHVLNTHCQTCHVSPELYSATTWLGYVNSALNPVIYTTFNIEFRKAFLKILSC
D2 ag-3: D2 receptor agonism, beta-arrestin counterscreen. shares compounds with D2 ag-1. DiscoveRx PathHunter D2 beta-arrestin, luminescence, 90 min; response scale: percent relative to full dopamine signal. Potency, µM (series often up to 76.9 µM), most hits filed as activators. 5.9% of 2,300 active; note: nearly all actives have a fitted effect of over 70% in size
Each line names hits and unclear results; the compound was inactive in the other large screens (follow-up assays come after a bar, where shown). Unless noted, calls come from the whole dose curve; as a rule, active = well fitted activation curve with a large enough effect; inconclusive = small, poorly fitted or top-dose-only effect; inactive = flat fitted curve, though single readings scatter.

O=C(NCCc1ccccc1)C1CC(=O)N(C2CCCC2)C1 (stereo unspecified)	none
COc1ccc2[nH]c(=O)c(CN(CCc3ccccc3)Cc3nnnn3CC3CCCO3)cc2c1 (stereo unspecified)	none | D3 ag inconclusive | D2 ag-3 inactive
Cc1cccc(NC(=O)COc2ccccc2C(=O)NC(C)c2ccccc2)c1 (stereo unspecified)	D2 ag-1 49 | D3 ag inconclusive | D2 ag-3 inactive
Clc1cccc(CN2CCN(c3ncccn3)CC2)c1Cl	D2 ag-1 69, D2 ag-2 inconclusive, D2 antag 61 | D3 ag inactive | D2 ag-3 50µM
Cc1ccc(N(C(=O)c2snc(C(N)=O)c2N)C(C(=O)NCC2CCCO2)c2ccc(C)o2)c(C)c1 (stereo unspecified)	none
Cc1cccc2sc(NC(=O)CSCc3ccccc3)nc12	D2 ag-1 44 | D3 ag inactive | D2 ag-3 inactive
CCOC(=O)CCNC(=O)N1CCC(CCOc2ccccc2)(C(=O)OCC)CC1	none (no result: D2 ag-1, D2 PAM-2, D2 antag)
COc1ccc(N(CC(=O)Nc2ccc3c(c2)OCO3)S(=O)(=O)c2ccccc2)cc1OC	none
O=[N+]([O-])c1ccc(/C=C/C2=NN(c3ccccc3)C(c3ccco3)C2)cc1 (stereo unspecified)	D2 ag-1 51 | D3 ag inactive | D2 ag-3 inactive
CCN1CCN(Cc2c(O)ccc3oc(C)c(C(=O)Nc4cccc(C(F)(F)F)c4)c23)CC1	none (no result: D2 PAM-1, D2 ag-2, D2 antag)
COc1ccccc1CCNCc1ccc(OC)c(OCc2ccccc2)c1	none (no result: D2 ag-1, D2 PAM-2, D2 antag)
COc1ccc(-c2noc(CCC(=O)NCCN3CCN(c4ccccc4F)CC3)n2)cc1	D2 ag-1 41.1, D2 antag 64.7 | D3 ag inactive | D2 ag-3 inactive
O=C(Cn1c2ccc(F)cc2c2nc3n(c(=O)c21)CCS3)Nc1ccc(Cl)cc1F	none
O=c1c2c(nc3cc(-c4ccccc4)[nH]n13)CCC2	none
O=S(=O)(c1ccccc1)c1nnn2c1nc(NCc1ccccc1)c1cc(Cl)ccc12	none (no result: D2 PAM-1, D2 ag-2, D2 antag)
NC[C@@H]1O[C@H](C23CC4CC(CC(C4)C2)C3)Cc2c1ccc(O)c2O	D2 ag-1 85.1, D2 PAM-1 inconclusive, D2 ag-2 49.7, D2 antag 65.8 | D3 ag 31.6µM | D2 ag-3 35.5µM
Cn1c(-n2cccc2)c(-c2c(-c3ccc(F)cc3)[nH]c3c2c(=O)n(C)c(=O)n3C)c(=O)n(C)c1=O	none (no result: D2 PAM-1, D2 ag-2, D2 antag)
CCOc1ccc(S(=O)(=O)N2CCCCC2)cc1NC(=O)Cc1ccc(OC)cc1	none (no result: D2 ag-1, D2 PAM-2, D2 antag)
CCOC(=O)c1c(N)n(-c2ccc(N)cc2)c2nc3ccccc3nc12	D2 ag-1 44 | D3 ag inactive | D2 ag-3 inactive
Clc1ccc(OCCCCCN2CCCC2)c(Br)c1	none
COc1cccc(-c2csc(N3CCN(C(=S)Nc4ccccc4)CC3)n2)c1	none
O=C(Cc1ccccc1)Nc1ccc2c(c1)C(=O)N(CC1CCCO1)C2=O (stereo unspecified)	none
Cc1ccsc1CN1CCN(c2ccccn2)CC1	D2 ag-1 79, D2 PAM-1 inconclusive, D2 ag-2 50, D2 antag 77 | D3 ag inconclusive | D2 ag-3 2.5µM
COC(=O)c1c(-c2ccc(Cl)cc2)noc1N1CCN(c2cccc(C)c2C)CC1	none (no result: D2 PAM-1, D2 ag-2, D2 antag)
CC(=O)c1ccc(NC(=O)c2cccc(NC(=O)N3CCSc4ncccc43)c2)cc1	none (no result: D2 PAM-1, D2 ag-2, D2 antag)
CN(c1ccccc1)S(=O)(=O)c1ccc(NC(=O)c2nc(S(C)(=O)=O)ncc2Cl)cc1	none | D3 ag inactive | D2 ag-3 inactive
CCC(=O)NNc1ncnc2c1cnn2C	D2 antag 47.6 | D3 ag inactive | D2 ag-3 inactive
CC1CCN(CCc2nc3cc(NC(=O)Nc4ccccc4)ccc3n2C)CC1	none
CC(C)=CC(=O)N1CC[C@@H](N2CCN(c3ccccc3F)CC2)[C@H](O)C1	D2 ag-1 79.8, D2 ag-2 43.1, D2 antag 46.3 | D3 ag inactive | D2 ag-3 inconclusive
O=C(Nc1ccc(F)c(F)c1)c1ccc(-n2cncn2)c([N+](=O)[O-])c1	none
Clc1cccc(CN2CCC(Cc3ccccc3)CC2)c1	none (no result: D2 ag-1, D2 PAM-2, D2 antag)
CCCCCCc1c(C)c2c(cc(C)c3c(C)coc32)oc1=O	none (no result: D2 PAM-1, D2 ag-2, D2 antag)
COc1ccc(OC)c(CNC(=O)c2ccccc2NC(=O)c2nsc3ccccc23)c1	none (no result: D2 PAM-1, D2 ag-2, D2 antag)
CCNC(=O)c1cnc2sc(N3CCCCCC3)nn2c1=O	none (no result: D2 PAM-1, D2 ag-2, D2 antag)
CCOC(=O)C1(CCOc2ccccc2)CCN(CCCn2cccn2)CC1	D2 ag-1 57.0, D2 antag 76.8 | D3 ag inactive | D2 ag-3 inactive
Cc1ccccc1CC(=O)N1CCN(C(=O)c2ccco2)CC1	none
O=C(COc1ccccc1[N+](=O)[O-])N(Cc1ccccc1)c1ccccn1	D2 ag-1 53, D2 ag-2 inconclusive | D3 ag inconclusive | D2 ag-3 inconclusive
O=C1C=C(c2ccccc2)C[C@@H](c2ccc(Cl)cc2)C1	none | D3 ag inactive | D2 ag-3 inactive
Cn1c(C(=O)NCCN2CCN(c3ccccc3F)CC2)cc2c(=O)n(C)c3ccccc3c21	D2 ag-1 54, D2 antag 95 | D3 ag inactive | D2 ag-3 inactive
O=C1C=C(c2ccc3ccccc3c2)C[C@@H](c2ccc(Cl)cc2)C1	none | D3 ag inactive | D2 ag-3 inactive
O=C1C2CCCN2C(=O)N1CCN1CCN(c2ccccc2)CC1 (stereo unspecified)	D2 ag-1 42.0, D2 antag 70.8 | D3 ag inactive | D2 ag-3 inactive
COc1ccc(-c2nc(NC(=O)c3ccco3)sc2C)cc1	none (no result: D2 ag-1, D2 PAM-2, D2 antag)
COc1cc2[nH]c(=S)nc(NCc3ccccc3)c2cc1OC	none
CCCN1C(=O)/C(=C/c2c(NCCCOC(C)C)nc3c(C)cccn3c2=O)SC1=S	none | D3 ag inactive | D2 ag-3 inactive
Cc1nc2ncnn2c(C)c1CCC(=O)NCCCN1CCN(c2cccc(Cl)c2)CC1	D2 ag-1 76, D2 ag-2 inconclusive, D2 antag 72 | D3 ag inactive | D2 ag-3 inconclusive
O=C(Nc1ccc(Cl)cc1)C(NS(=O)(=O)c1cccs1)c1ccccc1 (stereo unspecified)	none (no result: D2 PAM-1, D2 ag-2, D2 antag)
Cc1[nH]nc2nc(SCC(=O)NCCC3=CCCCC3)n(-c3ccc(Br)cc3)c(=N)c12	D2 ag-1 41 | D3 ag inactive | D2 ag-3 inactive
COc1ccc(OC)c(NC(=O)CCN2CCN(c3ccccc3)CC2)c1	D2 ag-1 86.6, D2 ag-2 inconclusive, D2 antag 80.4 | D3 ag inconclusive | D2 ag-3 inconclusive
